These results are taken from PubChem BioAssay (NCI).

Some test systems named below: HCT-15 colon; HT29 colon; SNB-75 CNS; SNB-19 CNS; U251 CNS; PC-3 prostate; SK-MEL-5 melanoma; UACC-62 melanoma; LOX IMVI melanoma; SK-MEL-28 melanoma; SK-MEL-2 melanoma; EKVX NSCLC; UO-31 renal; TK-10 renal; ACHN renal; CAKI-1 renal; A498 renal; CCRF-CEM leukemia; MOLT-4 leukemia; SN12C renal.
Common to all, as to test: NCI-60 one-dose screen, 48 h (100 = growth as untreated, 0 = no growth, -100 = all killed)
Common to all, as to settings: 10 µM

Compounds without any hit were thinned out: in the full panel of roughly 83,000, 20% have a hit.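 Each cell line was grown in a 96-well plate and treated with one concentration of compound for 48 hours. Values below 10 were considered active.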 Values without a mark were called inactive. Activity calls are given as the source filed them.

As to `CCOc1ccc(-n2cc(-c3ccc(N(C)C)cc3)[n+]3c2CCCCC3)cc1`, the growth in the test with HCT-15 colon was 75.8%; in the test on HT29 colon it was 9.2% (active); with SNB-75 CNS, 18.4%; with SNB-19 CNS, 20.3%; with U251 CNS, 8.21% (active); in the test on PC-3 prostate, 4.48% (active). Moreover, the growth in the test on SK-MEL-5 melanoma was -92.4% (active); in the test on UACC-62 melanoma it was 20.4%; in the test with LOX IMVI melanoma, 12.7%; in the test with SK-MEL-28 melanoma, 51.2%; in the test with SK-MEL-2 melanoma it was -7.29% (active); in the test with EKVX NSCLC, 14.1%. Besides, the growth is 66.1% in the test on UO-31 renal; 8.78% (active) in the test with TK-10 renal; 22.2% with ACHN renal; 60.9% in the test on CAKI-1 renal; -10.2% (active) in the test with A498 renal; 28.3% in the test on CCRF-CEM leukemia. Also, the growth with MOLT-4 leukemia was 13.4%.

Take `FC(F)(F)c1ccc(-c2cnc(Br)nc2NC2CCCCCC2)cc1`: the growth with HCT-15 colon was 73.1%; in the test with HT29 colon, 22.3%; in the test with SNB-75 CNS, 63.2%; in the test with SNB-19 CNS, 42.9%; with U251 CNS, 12.1%; in the test with PC-3 prostate, 5.8% (active). Further, the growth was 17.9% in the test on SK-MEL-5 melanoma; 14.4% in the test on UACC-62 melanoma; 40.1% in the test on LOX IMVI melanoma; 36.1% in the test on SK-MEL-28 melanoma; 13.2% in the test with SK-MEL-2 melanoma; 21.9% in the test on SN12C renal. The growth was 34.7% in the test on UO-31 renal; 36.6% in the test on TK-10 renal; 10.4% in the test with ACHN renal; 72.6% with CAKI-1 renal; 81.3% in the test with A498 renal; 28.5% with CCRF-CEM leukemia.

Turning to `CCn1nc(-c2ccccn2)c2cccnc2c1=S`, the growth is 67.2% in the test on HCT-15 colon; 51.9% with HT29 colon; 95.4% with SNB-75 CNS; 93.9% in the test with SNB-19 CNS; 74.5% in the test on U251 CNS; 38.4% with PC-3 prostate. The growth with SK-MEL-5 melanoma is 59.3%; in the test on UACC-62 melanoma, 81.2%; in the test on LOX IMVI melanoma, 87.5%; in the test on SK-MEL-28 melanoma, 89.4%; with SK-MEL-2 melanoma, 88.2%; with EKVX NSCLC, 59.9%. For the same compound, the growth is 77.3% with UO-31 renal; 89.9% in the test with TK-10 renal; 89.4% in the test on ACHN renal; 86.6% in the test with CAKI-1 renal; 99.2% in the test with A498 renal; 31.5% in the test on CCRF-CEM leukemia. Further, the growth in the test with MOLT-4 leukemia is 57.5%.

On to `CC(C)c1[nH]nc2c(NCc3ccc(-c4ccccn4)cc3)nc(SCCN(C)C)nc12`, for which the growth was 6.46% (active) with HCT-15 colon; -15.7% (active) in the test on HT29 colon; -55.9% (active) in the test on SNB-75 CNS; 13.7% in the test on SNB-19 CNS; 7.48% (active) in the test on U251 CNS; 2.89% (active) in the test on PC-3 prostate. Besides, the growth in the test with SK-MEL-5 melanoma was 1.36% (active); in the test with UACC-62 melanoma it was -37.2% (active); in the test with LOX IMVI melanoma it was -7.56% (active); in the test on SK-MEL-28 melanoma, 5.17% (active); in the test on SK-MEL-2 melanoma it was -65.6% (active); in the test on EKVX NSCLC, -5.89% (active). For the same compound, the growth is 16.7% with UO-31 renal; 6.52% (active) in the test with TK-10 renal; 7.84% (active) in the test with ACHN renal; 18.9% in the test on CAKI-1 renal; -66.3% (active) with A498 renal; 1.67% (active) in the test with CCRF-CEM leukemia. For the same compound, in the test with MOLT-4 leukemia, the growth is -8.11% (active).

Regarding `COc1cccc2c1C(=O)c1c(O)c3c(c(O)c1C2=O)C[C@@](O)(C(=O)COC(=O)c1cccnc1)C[C@@H]3OC1CC(N)C(O)C(C)O1` (some centres not stated), the growth in the test with HCT-15 colon is 32.9%; with HT29 colon it was -29.5% (active); in the test on SNB-75 CNS it was -75% (active); with SNB-19 CNS, 5.16% (active); in the test on U251 CNS it was -14.4% (active); in the test with PC-3 prostate it was -41.8% (active). Besides, the growth is -49.1% (active) with SK-MEL-5 melanoma; -88.4% (active) in the test on UACC-62 melanoma; 0.723% (active) in the test with LOX IMVI melanoma; -13.8% (active) in the test on SK-MEL-28 melanoma; -71.1% (active) with SK-MEL-2 melanoma; 6.29% (active) in the test with SN12C renal. Further, the growth in the test with UO-31 renal is -40.4% (active); in the test with TK-10 renal, -9.29% (active); with ACHN renal, -7.12% (active); in the test with CAKI-1 renal, -40.7% (active); in the test with A498 renal, -56.6% (active); with CCRF-CEM leukemia it was 0.652% (active).

As to `COc1ccc(-c2cc(/C=C3\C(=O)Nc4cc(Cl)ccc43)[nH]n2)cc1OC`, the growth in the test on HCT-15 colon was 51.2%; in the test on HT29 colon, 32.2%; with SNB-75 CNS it was 47.1%; in the test on SNB-19 CNS, 87%; in the test with U251 CNS, 75.7%; with PC-3 prostate, 58.5%. For the same compound, the growth was 64.8% in the test on SK-MEL-5 melanoma; 56.9% in the test with UACC-62 melanoma; 52.9% with LOX IMVI melanoma; 74.6% in the test on SK-MEL-28 melanoma; 58.7% with SK-MEL-2 melanoma; 70.5% in the test on SN12C renal. Moreover, the growth in the test on UO-31 renal is 74.6%; in the test on TK-10 renal, 92.7%; in the test on ACHN renal it was 84.3%; in the test with CAKI-1 renal it was 63.9%; in the test with A498 renal it was 65.3%; in the test with CCRF-CEM leukemia, 54.2%.

With `C=C1C(=O)O[C@H]2[C@H]1CC/C(COC(=O)OCCCCCOC(=O)OC/C1=C/CC[C@@]3(C)O[C@H]3[C@H]3OC(=O)C(=C)[C@@H]3CC1)=C\CC[C@@]1(C)O[C@@H]21`, the growth in the test with HCT-15 colon was -87.7% (active); with HT29 colon, -85.6% (active); with SNB-75 CNS it was 80.3%; with SNB-19 CNS, 25.7%; with U251 CNS, 4.2% (active); with PC-3 prostate, -25.9% (active). The growth was -78.8% (active) with SK-MEL-5 melanoma; -26.4% (active) with UACC-62 melanoma; -90.1% (active) in the test with LOX IMVI melanoma; -11% (active) with SK-MEL-28 melanoma; -30% (active) in the test on SK-MEL-2 melanoma; -4.3% (active) in the test with EKVX NSCLC. For the same compound, the growth with UO-31 renal is -54.9% (active); in the test with ACHN renal, -65.7% (active); in the test with CAKI-1 renal, -68.5% (active); in the test on A498 renal, -34.2% (active); with CCRF-CEM leukemia it was 1.79% (active); in the test with MOLT-4 leukemia it was -7.49% (active).

On to `CN(C1c2ccccc2Oc2ccccc21)S(=O)(=O)c1cc(Cl)ccc1Cl`, for which the growth was 33.8% with HCT-15 colon; 20.5% in the test on HT29 colon; 56.2% in the test on SNB-75 CNS; 65.7% with SNB-19 CNS; 43.8% in the test with U251 CNS; 54.5% in the test with PC-3 prostate. The growth in the test with SK-MEL-5 melanoma is 39.3%; in the test on UACC-62 melanoma, 32.6%; in the test with LOX IMVI melanoma, 50.3%; in the test with SK-MEL-28 melanoma it was 67%; in the test with SK-MEL-2 melanoma it was 42.9%; with EKVX NSCLC it was 57.7%. Also, the growth with UO-31 renal is 49.5%; in the test with ACHN renal it was 53.4%; in the test with CAKI-1 renal it was 54.2%; in the test on A498 renal it was 20.9%; with CCRF-CEM leukemia, 42.7%; in the test with MOLT-4 leukemia it was 43.3%.
